WRN helicase inh = inhibitors of human WRN helicase; hit rate 0.46% among 360,000; WRN helicase unwinding, fluorescent forked duplex, kinetic; Q14191; AID 651768; Potency, µM (titrated, usually from 114 µM), for inactives: top-dose activity change, negative = inhibition, usual class: inhibitors; further: nearly all actives have a fitted effect of over 55% in size
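Kinetic red-fluorescence monitoring (525/598 nm) tracks WRN helicase activity after 100 nM fluorophore-quencher forked duplex and 2 mM ATP are added to 20 nM enzyme pretreated 15 min at room temperature with compound.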
FEN1 inh = inhibitors of human flap endonuclease 1; P39748; Recombinant FEN1 flap cleavage, fluorescence, 15 min; Potency, µM (titrated, usually from 114 µM), inactives show at the top dose activity change, negative = inhibition, usual class: inhibitors; hit rate 0.35% among 390,000; AID 588795; further: nearly all actives have a fitted effect of over 65% in size
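Quantitative HTS format: each compound was titrated, incubated with 10 nM nuclease for 15 min at room temperature, then challenged with flap substrate at 50 nM final. Signal change over 15 min gave concentration–effect curves.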
BLM helicase inh = Bloom syndrome helicase (human) inhibition; hit rate 0.2% among 350,000; recombinant BLM DNA unwinding, fluorescence dequenching; P54132; Potency, µM (highest dose often 56.1 µM), for inactives: at the top dose activity change, negative = inhibition, actives largely listed as inhibitors; AID 2528;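 further: plate controls were vehicle for no effect and no enzyme for full effect; nearly all actives have a fitted effect of over 35% in size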
L3MBTL1 block = L3MBTL1 (human) inhibition. AlphaScreen L3MBTL1–H3K9me1 peptide binding. Potency, µM (titrated, usually from 57.1 µM), inactives show at the highest dose activity, negative = inhibition, hits mostly inhibitors. hit rate 0.66% among 230,000. Q9Y468; further: nearly all actives have a fitted effect of over 60% in size
Target sequence (Q9Y468 whole entry, looked up): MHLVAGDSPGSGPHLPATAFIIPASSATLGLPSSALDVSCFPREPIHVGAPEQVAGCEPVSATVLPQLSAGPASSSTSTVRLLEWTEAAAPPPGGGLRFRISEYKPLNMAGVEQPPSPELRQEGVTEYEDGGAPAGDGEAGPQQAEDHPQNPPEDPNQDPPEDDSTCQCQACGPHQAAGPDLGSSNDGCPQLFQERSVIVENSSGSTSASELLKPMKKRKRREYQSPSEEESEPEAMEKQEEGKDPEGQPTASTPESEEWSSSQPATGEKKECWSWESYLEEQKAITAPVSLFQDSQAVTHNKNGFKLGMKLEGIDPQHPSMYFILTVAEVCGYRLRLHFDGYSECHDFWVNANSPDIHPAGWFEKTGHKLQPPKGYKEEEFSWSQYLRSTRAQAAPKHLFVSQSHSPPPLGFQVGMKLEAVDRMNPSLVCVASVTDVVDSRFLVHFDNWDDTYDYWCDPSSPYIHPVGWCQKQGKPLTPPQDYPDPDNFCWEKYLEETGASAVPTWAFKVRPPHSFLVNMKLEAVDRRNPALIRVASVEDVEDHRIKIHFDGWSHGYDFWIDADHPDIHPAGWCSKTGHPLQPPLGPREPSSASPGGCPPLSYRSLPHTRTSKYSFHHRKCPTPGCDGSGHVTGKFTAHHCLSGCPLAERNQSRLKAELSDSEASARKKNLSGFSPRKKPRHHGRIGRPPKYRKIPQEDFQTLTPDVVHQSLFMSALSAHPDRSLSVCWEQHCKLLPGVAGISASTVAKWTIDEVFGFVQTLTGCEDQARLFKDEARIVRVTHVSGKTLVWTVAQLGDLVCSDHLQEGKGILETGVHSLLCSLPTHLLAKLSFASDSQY
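Read-out is AlphaScreen signal from streptavidin donor and nickel chelate acceptor beads (10 ug/mL final each) bridging L3MBTL1 (50 nM) and biotinylated K9-monomethylated H3(1-15) peptide (75 nM), after 30 min compound exposure at room temperature.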
RECQ1 inh-1 = RECQ1 (human) helicase inhibition. P46063. hit rate 0.54% among 240,000. AID 2549. Potency, µM (doses to about 57.3 µM), for inactives: at the top dose activity, negative = inhibition, hits mostly inhibitors. RECQ1 DNA unwinding, red fluorescence kinetic read;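 further: plate controls were vehicle for no effect and no enzyme for full effect; nearly all actives have a fitted effect of over 30% in size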
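RECQ1T1 50 nM; forked duplex (20 bp + 30-nt ss tails) 200 nM, ATP 2 mM final; pH 8.0, 2 mM MgCl2, 2.5 ug/ml poly(dI-dC); 15 min compound preincubation; discontinuous kinetic read over 2 h at RT.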
RECQ1 conf = confirmation of human RECQ1 helicase inhibitors; shares compounds with RECQ1 inh-1; RECQ1 helicase DNA unwinding, fluorescence; Potency, µM (highest dose often 229 µM), for inactives: top-dose activity change, negative = inhibition, hits mostly inhibitors; hit rate 28% among 610; AID 2708; further: nearly all actives have a fitted effect of over 45% in size
RECQ1 ADP FP = counter-screen for RECQ1 inhibitors: ADP displacement; Potency, µM (top dose mostly 228 µM), for the others: at the top dose activity change, negative = inhibition, hits mostly inhibitors; AID 2711; ADP fluorescence polarization displacement counterscreen; hit rate 27% among 530; shares compounds with RECQ1 inh-1; further: nearly all actives have a fitted effect of over 45% in size
RECQ1 inh-2 = confirmation of human RECQ1 helicase inhibitors. hit rate 15% among 1,100. recombinant RECQ1 DNA unwinding, red fluorescence. shares compounds with RECQ1 inh-1. Potency, µM (series often up to 119 µM), inactives show at the top dose activity, negative = inhibition, actives largely listed as inhibitors; further: nearly all actives have a fitted effect of over 50% in size
The depositor's hits bear a star; i = inactive; u = inconclusive; x = no result shown; [ ] = another dose, or the depositor's remark. A selection: hits, their analogues and other compounds. The true share with any hit is near 0.99%. The call rests on the fitted dose curve; in most records, active means well fitted curve in the direction sought with a large enough effect; inconclusive means small, poorly fitted or top-dose-only effect, or another doubt; inactive means no such curve, though single readings can be large; an effect the other way counts as inactive or inconclusive. Unless noted, on the % scale 0 is the no-effect control and ±100 the full control effect; potency means the concentration at half of the fitted maximal effect.

SMILES | WRN helicase inh | FEN1 inh | BLM helicase inh | L3MBTL1 block | RECQ1 inh-1 | RECQ1 inh-2 | others
Cc1cccc(C)c1NC(=O)C(c1ccc(C#N)cc1)n1c(=O)c(-c2cc3ccccc3[nH]2)nc2ccccc21 (centres undefined) | -6% | x | x | x | x | x
CCn1c(SCC(=O)Nc2nc(-c3ccccc3)cs2)nnc1-c1ccccc1 | -9% | -7% | -2% | 0% | -3% | x | RECQ1 conf=u;RECQ1 ADP FP=17%
CCCn1nnnc1NCc1ccc(Cl)cc1Cl | 0% | 3% | -4% | 5% | -8% | x
O=C(COc1ccc([N+](=O)[O-])cc1)NCc1cccnc1 | 4% | -4% | 2% | 8% | i | x
N#C/C(=C/c1ccc(N2CCCCCC2)o1)c1ccc(Cl)cc1 | -21% | 8% | -9% | x | u | x
O=C(COC(=O)CNC(=O)c1cccc([N+](=O)[O-])c1)Nc1cccc(S(=O)(=O)N2CCCCC2)c1 | -25% | 0% | 1% | -13% | -1% | x
COc1ccccc1CN1C(=O)c2ccncc2C1=O | 2% | 4% | 1% | 4% | -7% | x
Cc1ccccc1C(=O)N=c1ccn(-c2nc3ccccc3nc2NS(=O)(=O)c2ccccc2)cc1 | 3% | -8% | -6% | x | x | x
O=C1/C(=C\c2ccco2)SC(=S)N1c1ccccc1 | -21% | -4% | -1% | u | 8% | x
COc1cccc(Cn2c(=O)c(-c3ccc(F)cc3)nc3cnc(N4CCNCC4)nc32)c1 | x | x | 0% | x | i | x
Cc1ccc(C2(O)C(=O)c3ccccc3C2=O)c(O)c1C | -30% | 1% | -3% | 5% | u | x
Cc1ccc(/C=c2\sc3nc(-c4ccccc4Br)nn3c2=O)o1 | u | u | -21% | x | u | 32%
O=C(c1ccc(Oc2ccccc2)cc1)c1nc2c(n1O)CCCC2 | -10% | -6% | -2% | x | -10% | x
Cc1ccc(OCC(O)CNS(=O)(=O)c2ccccc2C(=O)O)cc1 (centres undefined) | 2% | -12% | -12% | 8% | 8% | x | RECQ1 conf=-1%;RECQ1 ADP FP=3%
CC(C)CNC1=CC(=O)CC(c2ccco2)C1 (centres undefined) | -21% | -1% | -23% | u | 11µM* | u | RECQ1 conf=u;RECQ1 ADP FP=u
O=C1c2cccc3c2C2(O)c4c1cccc4C(=O)c1cccc(c12)C3=O | 0% | x | x | x | x | x
O=C(CCCNC(=O)c1ccc(Cl)cc1)NCc1ccccc1Cl | 4% | -8% | -3% | x | x | x
COc1ccc(-c2oc3cc(OC)c(OC(C)=O)c(OC)c3c(=O)c2OC)cc1OC(C)=O | x | x | -4% | x | -3% | x
CN(C)c1ccc(/C=C2\SC(=S)N(Nc3ncc(C(F)(F)F)cc3Cl)C2=O)cc1 | 50µM* | u | -11% | -11% | 10µM* | x | RECQ1 conf=7.9µM*;RECQ1 ADP FP=14%[91.9 µM]
CS(=O)(=O)N(CC(=O)Nc1ccc(CC#N)cc1)c1ccc(C23CC4CC(CC(C4)C2)C3)cc1 | -14% | -6% | -13% | -9% | 7.9µM* | u
CCOC(=O)Cn1c(=O)n(CC2CCCO2)c2nc(-c3c(F)cccc3Cl)nc(C(N)=O)c21 (centres undefined) | x | 18% | 0% | x | x | x
O=C(Cn1cc(C(=O)c2ccco2)c2ccccc21)NC1CCCCC1 | -8% | 4% | -13% | x | -5% | x
COc1ccc(CCNC2CC(C)N(C)CC2C)cc1OC (centres undefined) | 2% | 8% | 1% | 9% | 6% | x
CCOc1ccc(/C=C(\C(=O)O)c2ccc(S(=O)(=O)N3CCOCC3)s2)cc1OC | -10% | 0% | -20% | -13% | 1% | x | RECQ1 conf=-2%;RECQ1 ADP FP=u
CN(Cc1ccccc1)C(=O)CCNS(=O)(=O)c1ccc2c(c1)oc(=O)n2C | 166% | -2% | -7% | -24% | 35µM* | u
SMILES | WRN helicase inh | FEN1 inh | BLM helicase inh | L3MBTL1 block | RECQ1 inh-1 | RECQ1 inh-2 | others
CC(=O)OCCNc1nc(-c2ccccc2)nc2ccccc12 | 4% | 14% | 1% | 0% | u | -9%
CCc1ccc(NC(=O)CCC(=O)c2ccc(C)cc2)cc1 | 8% | 3% | -10% | x | x | x
CN(C)c1nc(N/N=C/c2ccccc2O)nc(Nc2ccc(F)cc2)n1 | -30% | -24% | u | x | -28% | x
COC(=O)C1C(OC)=CC(=O)C2CCCCC21 (centres undefined) | 5% | -7% | x | x | x | x
CN(C)CCCCCCNc1cc(N2CCN(C)CC2)ncn1 | x | -3% | x | x | x | x
CCc1nc2c(OCC(=O)c3ccc(Cl)cc3Cl)cccn2c1N(C=O)Cc1ccc(OC)cc1 | -7% | x | x | x | x | x
O=C(NC1CCCC1)c1ccc2nc(-c3ccco3)c(-c3ccco3)nc2c1 | 40µM* | u | u | -27% | u | -21%
Cc1cccc(N2CCN(C(=O)CCS(=O)(=O)c3ccc(Br)cc3)CC2C)c1 (centres undefined) | u | -4% | -28% | x | 35µM* | 40µM*
CCOc1ccc(N=Nc2ccc(O)c3ncccc23)cc1 | 12% | 15% | -11% | x | x | x
CC(OC(=O)CCN1C(=O)c2cccc([N+](=O)[O-])c2C1=O)C(=O)Nc1cc(Cl)cc(Cl)c1 (centres undefined) | -7%[57.1 µM] | 1% | -11% | -2% | 2% | x
O=C(Cn1nnc(-c2ccc(S(=O)(=O)N3CCCC3)cc2)n1)Nc1ccccc1-n1cccc1 | -7% | -15% | -6% | -9% | i | x | RECQ1 conf=4%;RECQ1 ADP FP=0%
O=C(Nc1ccc(S(=O)(=O)N2CCCCC2)cc1)c1ccc(CN2CCc3ccccc3C2)cc1 | -4% | -6% | -11% | -12% | u | -14%
CCOc1cccc(/C=N/NC(=S)Nc2ccccc2[N+](=O)[O-])c1O | -3% | 1% | -2% | u | i | x
COc1cc(NC(=O)c2cccs2)c(C(=O)OCC(=O)NCc2ccco2)cc1OC | u | -11% | u | x | 8.9µM* | u | RECQ1 conf=28µM*;RECQ1 ADP FP=u
O=C(O)C1Cc2ccccc2CN1C(=O)CSc1nnc2ccccn12 (centres undefined) | -7% | 4% | 0% | x | -12% | x | RECQ1 conf=12%;RECQ1 ADP FP=u
Cc1ccc(NC(=O)COC(=O)CNC(=O)c2cccc([N+](=O)[O-])c2)cc1S(=O)(=O)N1CCCCCC1 | -12% | 1% | -9% | -12% | 32µM* | -16%
CCOC(=O)c1ccc(N2N=C(C)/C(=C/C=C/c3ccco3)C2=O)cc1 | -2% | 11% | 6% | 32µM* | u | -3%

Compound activity: PubChem BioAssay, National Center for Advancing Translational Sciences (NCATS)
